# From PubChem BioAssay AID590 (National Center for Advancing Translational Sciences (NCATS), 2007)
# Screen size: about 59,000 compounds; about 6,500 (11%) were called active. Roughly 15% stayed inconclusive and do not appear here. The sample holds actives, similar compounds and a random draw of the others, so the mix is not that of the screen. No stated cut-off is given here; in the data, active means max dye-equivalent concentration above about 10 nM; inconclusive means mostly about 1.1 nM to 9.6 nM; inactive means weaker than that.
# Assay: qHTS Assay for Spectroscopic Profiling in A350 Spectral Region
# Conditions: Compound autofluorescence, 340/450 nm, Alexa 350 dye-equivalents; stronger effect = higher value
row,SMILES,max dye-equivalent concentration
1,CC1(C)C(=O)C2(CCCCC2)C(=O)OC1c1cccs1 (centres undefined),inactive
2,O=C(NC1CCCCC1)c1ccc2c(=O)n(CC3CCCO3)c(=O)[nH]c2c1 (centres undefined),15 nM (active)
3,CCC[C@H]1C(=O)N2C(N(C)C)=Nc3ccc(C)cc3N2C1=O,inactive
4,O=C(O)[C@H](CCc1ccccn1)c1ccccc1,inactive
5,CN1c2ccccc2-c2nc3ccccc3n2C1c1ccco1 (centres undefined),3400 nM (active)
6,CCOC(=O)c1c(NC(=O)CCC(=O)NCc2ccco2)sc2c1CCCC2,inactive
7,CCn1ccnc1C[C@@H]1COc2ccccc2O1,inactive
8,O=S(=O)(O)CCN1CCOCC1,inactive
9,CCOC(=O)CNC(=O)c1nn(-c2cccc(OC)c2)c(=O)c2ccccc12,inactive
10,COc1ccc(-n2c(SCC(=O)NCc3cccs3)nnc2-c2ccoc2C)cc1,27 nM (active)
11,CCCOC(=O)Cc1c(O)c2ccccc2[nH]c1=O,inactive
12,Cc1cc(C)c(C#N)c(SCc2ccccc2C(=O)O)n1,13 nM (active)
13,Cc1ccc(-c2ccc(=O)n(CC(=O)NCCCN3CCCCC3)n2)cc1,inactive
14,CCC(=O)Nc1cccc(NC(=O)CSc2nnnn2C2CCCC2)c1,inactive
15,COc1cccc(Nc2ncc3ncc(=O)n(C4CC4)c3n2)c1,inactive
16,C[C@@H]1CC[C@H]2[C@H](C)[C@H]3[C@H](C[C@H]4[C@@H]5CC=C6C[C@@H](O)CC[C@@]6(C)[C@@H]5C[C@@H](O)[C@]34C)N2C1,inactive
17,Cc1ccc2c(CSc3nncs3)cc(=O)oc2c1,inactive
18,CS(=O)(=O)c1ccc2nc(NC(=O)CN3CCCCCC3)sc2c1,inactive
19,CCN(CC)C(=O)CSc1nnc(-c2cccc(OC)c2)o1,inactive
20,COc1ccc(CCNC(=O)CSc2nnc(-c3cccc(F)c3)o2)cc1OC,inactive
21,CNc1nc(-c2ccccc2OC)nc2ccccc12,inactive
22,COc1ccc(S(=O)(=O)N2CCN(c3ncnc4c(-c5ccccc5)nsc34)CC2)cc1,120 nM (active)
23,CC(c1ccccc1)n1c(NCCCn2ccnc2)nc2c1c(=O)[nH]c(=O)n2C (centres undefined),inactive
24,CCN(CC)S(=O)(=O)c1ccc2[nH]cc(C(=O)NCCc3ccccc3)c(=O)c2c1,inactive
25,O=C(/C=N/O)Nc1ccccc1,inactive
26,COc1ccccc1C(=O)n1nc(-c2ccccc2)nc1N,inactive
27,Cn1c(=O)[nH]c(=O)c2c1nc(Br)n2CCCCSc1nc2ccccc2o1,inactive

row,SMILES,max dye-equivalent concentration
1,O=c1c(-c2cc(F)cc(F)c2)nc2cnc(Oc3ccccc3)nc2n1C[C@H]1CCCO1,15 nM (active)
2,CCn1c(SCC(=O)NCc2ccco2)nnc1-c1ccc(N)cc1,inactive
3,CCNc1ncc2ncc(=O)n(CCc3ccccc3)c2n1,89 nM (active)
4,CCOc1ccc(CCNC(=O)C2CCN(c3ccc(N4CCOCC4)nn3)CC2)cc1OCC,560 nM (active)
5,COc1ccc(-c2cc(C(=O)NC(C(=O)O)C(C)C)c(C)o2)cc1OC (centres undefined),inactive
6,CCC(=O)Nc1nc2ccccc2n1Cc1ccccc1C,inactive
7,COc1ccc2[nH]c3c(=O)n(Cc4ccco4)cnc3c2c1,55 nM (active)
8,CCOC(=O)CC1=CC(=O)Nc2ccccc2N1,inactive
9,CCOC(=O)c1c(NC(=O)CSc2nnc(Cc3csc(N)n3)n2C)sc(C)c1C,inactive
10,COc1ccccc1CNc1nc(-c2c(C)noc2C)nc2ccccc12,inactive
11,Cc1ccc2nc(-c3ccc(SCC(=O)Nc4cc(C)on4)nc3)[nH]c2c1,30 nM (active)
12,O=c1c2[nH]c3ccc(Cl)cc3c2ncn1Cc1ccccn1,inactive
13,Cc1ccnc(NC(=O)c2ccc(NC(=O)c3ccco3)cc2)c1,inactive
14,COc1ccc(C[C@H](N)C(=O)N[C@@H]2[C@H](O)[C@H](n3cnc4c(N(C)C)ncnc43)O[C@@H]2CO)cc1,inactive
15,COCCCn1c(CCC(=O)O)ccc1-c1ccc(F)cc1,1500 nM (active)
16,O=C(CS(=O)(=O)Cc1ccccc1)NCC1CCCO1 (centres undefined),inactive
17,CCn1c(COc2cccc(OC)c2)nnc1SCC(=O)N1CCOCC1,inactive
18,Fc1ccc(-c2nnc3sc(-c4ccc5c(c4)OCO5)nn23)cc1,36 nM (active)
19,Cc1ccc(C(c2nnnn2C(C)(C)C)N2CCc3ccccc3C2)cc1 (centres undefined),inactive
20,CN1CCN(S(=O)(=O)c2ccc(NC(=O)C3CCCO3)cc2)CC1 (centres undefined),inactive
21,COc1ccc(-c2c3c(=O)n(C)c(=O)n(C)c3cn2-c2cccc(OC)c2)cc1,14 nM (active)
22,CNC(=O)c1ccc2nc(NC(C)=O)sc2c1,inactive
23,Cc1cccc2cc(CN(Cc3ccc4c(c3)OCO4)Cc3nnnn3C3CCCC3)c(=O)[nH]c12,inactive
24,COc1ccccc1N=C1SC(C)CN1C(=O)C1CCC1 (centres undefined),inactive
25,Cc1noc(C)c1CSc1nnc2ccc3ccccc3n12,inactive
26,CCSc1nc(=S)n(CC)c(C)c1C(C)=O,inactive
27,O=C(NCCN1CCOCC1)c1c(F)c(F)c(F)c(F)c1F,inactive
